# Screens (PubChem)
# AMA1 RON2 block: AMA1-RON2 (P. falciparum) interaction inhibition; hit rate 0.2% among 360,000; AlphaScreen AMA1-biotinylated RON2 peptide binding; Potency, µM (top dose mostly 58.2 µM), for the others: at the top dose activity change, negative = inhibition, usual class: inhibitors; AID 720542;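 note: potency is the fitted concentration of half-maximal effect; 0% = vehicle wells and -100% = peptide control; nearly all actives have a fitted effect of over 45% in size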
#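 AMA1 (3D7) with his tag at 25 nM final met compounds first, then biotinylated RON2 peptide at 25 nM; detection used donor plus acceptor beads, 10 µg/mL apiece, read by AlphaScreen after 30 min at room temperature.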
# Cycloheximide cs: counter-screen hit for Shiga toxin inhibitors, cycloheximide; hit rate 12% among 300,000; max response, %; cell reporter, cycloheximide protein synthesis inhibition counterscreen; in the data active = max response mostly above about 13%, no sharp cut-off; inactive = mostly below about 14%; note: read at 38.3 µM for the half of the compounds with a filed dose; 0% is about no effect
# AmpC inh detg: blocks E. coli AmpC beta-lactamase in detergent assay. P00811. AmpC hydrolysis of nitrocefin, absorbance 480 nm, 0.01% Triton. Potency, µM (doses to about 114 µM), without a hit: at the highest dose activity change, negative = inhibition, hits mostly inhibitors. hit rate 0.041% among 370,000. AID 485294;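 note: potency is the fitted concentration of half-maximal effect; 0% = no-compound wells and -100% = no-enzyme wells; nearly all actives have a fitted effect of over 25% in size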
# Target sequence (P00811 whole entry, looked up): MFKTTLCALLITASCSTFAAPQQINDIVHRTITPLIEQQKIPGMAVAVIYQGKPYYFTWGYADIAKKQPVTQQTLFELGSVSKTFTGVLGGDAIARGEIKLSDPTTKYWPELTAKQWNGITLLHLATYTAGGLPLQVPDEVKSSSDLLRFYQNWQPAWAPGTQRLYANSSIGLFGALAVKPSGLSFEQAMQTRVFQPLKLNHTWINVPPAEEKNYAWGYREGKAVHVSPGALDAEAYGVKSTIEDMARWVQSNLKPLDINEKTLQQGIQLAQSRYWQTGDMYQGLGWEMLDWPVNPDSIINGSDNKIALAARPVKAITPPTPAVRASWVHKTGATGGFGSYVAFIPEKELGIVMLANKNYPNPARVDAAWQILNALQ
#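 AmpC (5.3 nM in the dispensed reagent) in 20 mM phosphate pH 7.0 with 0.01% (detergent screen) or 0.0001% Triton X-100 was preincubated with compounds for 15 min at room temperature. Nitrocefin was then added from an 800 uM solution, and hydrolysis was followed at 480 nm.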
# Shiga inhibitor: blocks Shiga toxin action in Vero cells; Vero cells, Shiga toxin protein synthesis inhibition reporter; inhibition, % at 38.7 µM; hit rate 9.2% among 290,000; in the data active = inhibition mostly above about 28%, no sharp cut-off; inactive = mostly below about 43%; note: 0% is about no effect
# SARS PLP yeast: inhibitors of SARS-CoV papain-like protease in yeast; AID 485353; Potency, µM (top dose mostly 32.9 µM), for inactives: at the highest dose activity, positive = growth rescue, usual class: activators; S. cerevisiae expressing SARS-CoV PLpro, growth rescue; hit rate 0.19% among 330,000; calls by dose curve; note: potency is the fitted concentration of half-maximal effect; 0% is about no effect; nearly all actives have a fitted effect of over 55% in size
# AmpC inh no detg: AmpC beta-lactamase inhibition without detergent; hit rate 0.52% among 330,000; AID 485341; AmpC nitrocefin hydrolysis, absorbance 480 nm, 0.0001% Triton; Potency, µM (titrated, usually from 57.1 µM), for the others: at the top dose activity change, negative = inhibition, most hits filed as inhibitors; P00811;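 note: potency is the fitted concentration of half-maximal effect; plate controls were no compound for no effect and no enzyme for full effect; nearly all actives have a fitted effect of over 20% in size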
#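 AmpC (5.3 nM in the dispensed reagent) in 20 mM phosphate pH 7.0 with 0.01% (detergent screen) or 0.0001% Triton X-100 was preincubated with compounds for 15 min at room temperature. Nitrocefin was then added from an 800 uM solution, and hydrolysis was followed at 480 nm.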
# An asterisk follows results filed as active; ? = inconclusive; nt = not tested or not shown; + = active, no number; [ ] = another dose, or the depositor's remark. This excerpt belongs to a sample that is enriched for hits. Unless noted, calls come from the whole dose curve; as a rule, active = well fitted curve in the direction sought with a large enough effect; inconclusive = small, poorly fitted or top-dose-only effect, or another doubt; inactive = no such curve, though single readings can be large; an effect the other way counts as inactive or inconclusive.
SMILES,AMA1 RON2 block,Cycloheximide cs,AmpC inh detg,Shiga inhibitor,SARS PLP yeast,AmpC inh no detg
O=C(CN1C(=O)C2CC=CCC2C1=O)Nc1ccc(OC(F)(F)F)cc1 (stereo not given),-5%,nt,-17%,nt,8%,-6%
COc1cc(SC)ccc1C(=O)OCC(=O)NC1CCCC1,-11%,54*,4%,113*,-2%,1%
Cc1ccc(NC(=O)c2cccc(C(=O)OC(C)C)n2)c(Br)c1,17%,23*,-1%,75*,-1%,51%
CCOC(=O)[C@H]1[C@H]2COc3ccccc3[C@@H]2N2C(=O)c3cc(OC)c(OC)cc3NC(=O)[C@@]12C,0%,nt,0%,nt,-3%,38%
CCSc1nc2sc3c(c2c2[n+]1CC(CBr)O2)CCCC3 (stereo not given),1%,17*,2%,36,0%,63%
COC(=O)Nc1ccc2c(c1)Nc1ccccc1CC2,-28%,+,-17%,nt,-9%,-18%
COc1ccc2c(c1)CCc1c(C(=O)NCc3ccc(F)cc3)noc1-2,4%,-1,?,4,0%,-22%
O=C(O)C1CCCN1C(=O)Oc1ccccc1 (stereo not given),-8%,-6,nt,-15,12%,nt
CC(=O)Nc1cccc(C(=O)/C=C/c2ccco2)c1,-12%,43*,4%,49*,-17%,-9%
CCOC(=O)CSc1nc(CC)nc2ccccc12,10%,2,-16%,-7,9%,-3%
Nc1nc(N2CCN(C(=O)c3ccco3)CC2)nc2ccccc12,-8%,28*,-8%,67*,-13%,-28%
CCSc1nc2ccccc2n1CCOc1ccccc1,14%,21*,-2%,48*,?,-22%
Cc1nnc(SCC(=O)NCc2cccs2)n1-c1ccccc1,4%,-1,1%,17,-1%,-11%
CC(C)CCOc1ccc(N)cc1,nt,12*,nt,24*,nt,nt
Cc1nc(C(F)(F)F)ccc1C(=O)NCC(O)c1ccccc1 (stereo not given),9%,45*,?,71*,0%,-14%
Cc1cc(N2CCN(c3ccccc3)CC2)nc2ccccc12,2%,10,-12%,51,-3%,-30%
Cc1cc(CN(C)C(=O)c2cc(COc3ccc(C)c(C)c3)on2)on1,-1%,56*,-1%,64*,-4%,84%
Cc1ccc(C)c(N2N=C(C(=O)Nc3cccnc3)CCC2=O)c1,8%,nt,-3%,nt,-1%,-45%
O=C(O)/C(=C\c1ccc(-c2ccccc2[N+](=O)[O-])o1)c1ccccc1,-11%,11,?,28*,0%,-29%
COc1ccc(-c2ccc(CNCCCSc3nnnn3C)o2)cc1Cl,nt,nt,25%,nt,nt,nt
O=C(NC(=S)Nc1ccccc1N1CCCC1)c1ccccc1Br,nt,7,-2%,4,13%,-20%
CC(=O)c1cccc(NC(=O)COC(=O)CCC(=O)c2ccc(F)cc2)c1,-25%,nt,nt,nt,-1%,-6%
COc1ccc(Cn2c(C3CC3)nc3ccc(NC(=O)c4cccnc4)cc3c2=O)cc1,14%,22*,?,54*,-1%,33%
Cc1oc(CC(C)C)cc1C(=O)Nc1cccc2ccccc12,-12%,-1,4%,-14,-13%,-33%
CCOc1ccc(NC(=O)N(c2ccccc2)c2ccccc2)cc1,3%,-4,?,-4,-5%,-8%
SMILES,AMA1 RON2 block,Cycloheximide cs,AmpC inh detg,Shiga inhibitor,SARS PLP yeast,AmpC inh no detg
O=C(NC1=C(Nc2ccc(Cl)cc2)C(=O)c2ccccc2C1=O)c1ccccc1,-5%,24*,1%,38,10%,-29%
COc1ccc(OCc2cc(C(=O)NC3CCc4ccccc43)no2)c(Cl)c1 (stereo not given),5%,0,-6%,-1,?,-18%
CCCSc1nnc(NC(=O)Nc2ccccc2)s1,0%,19*,?,21,28%,-22%
O=c1c2cc(Br)ccc2[nH]c(=S)n1Cc1ccccc1,63%,7,-4%,-12,-2%,-48%
COc1ccccc1NC(=O)Nc1ccc2c(c1)CCC2,-1%,53*,-2%,65*,18%,10µM*
O=C(NC1=NCCS1)c1cccc(OC(F)F)c1,27%,36*,?,76*,-1%,-18%[11.4 µM]
Fc1ccc(-c2nnn(Cc3ccccc3Cl)n2)cc1,76%,36*,7%,99*,-4%,-16%
O=Cc1cc(Cl)ccc1OCCN1CCC(Cc2ccccc2)CC1,?,-2,1%,-2,-10%,43%
O=C1Nc2ccccc2Nc2ncccc21,0%,-3,3%,-7,12%,-11%
Cc1c(F)cccc1NC(=O)c1ccc2c(c1)CCN2S(C)(=O)=O,-8%,8.9*,1%,165*,2%,-5%
CCOC(=O)C1CCCCN1C(=O)c1ccc2nc(Cc3ccc(OC)cc3)oc2c1 (stereo not given),3%,6,4%,12,2%,118%
COc1cc(C(=O)OC(C)CN2CCOCC2)cc(OC)c1OC (stereo not given),3%,-3,-15%,-4,-6%,-4%
Cc1ccc(C(=O)n2c(N)nc3ccccc32)cc1,61%,4,-10%,-21,-2%,-32%
O=C(NC(=S)N(CCCCO)C1CCCCC1)c1sc2ccccc2c1Cl,4%,1,-2%,-8,-4%,-14%
O=C(Nc1c(Cl)cccc1Cl)c1cc(-c2ccco2)on1,-1%,15,1%,21,-3%,-18%
Cc1ccc(OCC(=O)NNC(=O)C2CCCO2)c(C)c1 (stereo not given),9%,21*,2%,12,0%,-8%
O=C(Nc1nnc(Cc2ccccc2)s1)c1ccccc1,2%,17*,1%,39*,19%,1%
CCOc1ccc(CNc2ccc3c(c2)ncn3C)cc1,2%,35*,-3%,38*,-11%,-5%
COc1cccc2cc(C(=O)OCc3ccccc3)c(=O)oc12,3%,54*,-4%,49*,-3%,-1%
CCOC(=O)c1ccc(Nc2ccc(-c3ccc(OC)c(OC)c3)nn2)cc1,-17%,1,-14%,-3,-1%,18%
Cc1c(/C=N/Nc2ccc([N+](=O)[O-])cn2)c2ccccc2n1Cc1ccccc1,-1%,20*,-10%,24,-1%,-18%
C=CCNC(=O)c1onc(CSc2ccccc2F)c1C(=O)O,3%,-2,?,28,5%,-8%
